Data: PubChem BioAssay AID2685 (National Center for Advancing Translational Sciences (NCATS), 2010)
The whole screen tested about 320,000 compounds, of which about 2,100 (0.66%) were called active. Another 53% or so got no clear call; they are omitted. Calls come from the whole dose curve; as a rule, active = well fitted inhibition curve with a large enough effect in the signal ratio, with a control signal flat (not every such curve was filed as active); inconclusive = small, poorly fitted or top-dose-only effect, or effect the other way, or a change in a side signal; inactive = flat fitted curve, though single readings scatter; the % refers to the signal ratio. The entries come from a sample that favours actives as a whole.

experiment: qHTS Assay for Lipid Storage Modulators in Drosophila S3 Cells; details: BODIPY lipid droplet fluorescence, 18-24 h, cells fed with added oleic acid; cell number change: measured here: cell count max response; series mostly up to 46.1 µM;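 for cell number change: cells counted by Cell Tracker Red CMTPX staining in the red channel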; for lipid storage change, negative = inhibition: % is set by controls: 0 for no effect and ±100 for the full control effect
Outline: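 Drosophila S3 cells got compounds at several concentrations plus oleic acid (400 uM solution). Laser-scanning cytometry with 488 nm excitation read lipid droplets at 500-530 nm and cells at 575-640 nm. Percent activity was relative to 20 uM Triacsin C.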
Potency is the fitted concentration of half-maximal effect.

SMILES | Potency | cell number change | lipid storage change, negative = inhibition
CCN(CC)S(=O)(=O)c1cccc(-c2nnc(SCC(=O)c3cc(C)n(C4CC4)c3C)o2)c1 | inactive | 13.6% | 
COC(=O)c1cn(CC(=O)Nc2ccccc2C)c2ccccc12 | inactive | 8.8% | 
CCOc1ccc2c(c1)C(C)=CC(C)(C)N2S(=O)(=O)c1ccc(NC(C)=O)cc1 | 7.31 µM (active) | -18.1% | 
COC(=O)c1ccc2c(=O)n(-c3ccccc3)c(=S)[nH]c2c1 | inactive | 5.89% | 
Oc1[nH]c2ccccc2c1N=Nc1ccc(C(F)(F)F)cn1 | inactive | -7.88% | 
CSc1ccccc1NC(=O)C1=CC(c2cccs2)=NS(=O)(=O)N1C | 4.11 µM (active) | -26.8% | 
CCN(CC)C(=O)CSc1nc(-c2cccs2)cc(-c2cccs2)c1C#N | 14.6 µM (active) | -14% | 
C[C@@H]1CCC(=O)N(C[C@@H](C)CSc2ccccc2)CC1 | inactive | 11.7% | 
Nc1nc(-c2ccccc2)nn1C(=O)c1ccco1 | inactive | -9.73% | 
C#CCN(C(=O)c1ccc(OC)c(OC2CCN(C(C)C)CC2)c1)C1CCCCC1 | inactive | 13.3% | 
Cc1ccc(S(=O)(=O)N2CCCCC2)cc1NC(=O)COC(=O)Cc1c(F)cccc1Cl | inactive | 10% | 
Cc1ccc(-n2c(C)cc(/C=N/NC(=O)c3ccncc3)c2C)cc1 | inactive |  | 
CCSc1nsc(NC(=O)Nc2ccc(F)cc2F)n1 | inactive |  | 
Cc1c(NC(=O)C(C)N2C(=O)C3CCCCC3C2=O)c(=O)n(-c2ccccc2)n1C (centres undefined) | inactive | 9.88% | 
Cc1ccc(NC(=O)c2cc([N+](=O)[O-])ccc2N2CCOCC2)cc1S(=O)(=O)N(C)C | inactive | 9.84% | 
Cn1c(SCc2ccccc2Cl)nc2c1c(=O)[nH]c(=O)n2C | inactive | 3.04% | 
O=[N+]([O-])c1cc(S(=O)(=O)N2CCCCCC2)ccc1F | 14.6 µM (active) | -27.8% | 
COc1ccc2[nH]cc(CCNS(=O)(=O)c3ccc(C)cc3)c2c1 | inactive | 2.67% | 
CCCCC(=O)NC(c1ccccc1OC)c1ccc2cccnc2c1O (centres undefined) | inactive | -24% | 
C=CCNC(=S)N1CC2(C)CN(C(=S)NCC=C)CC(C)(C1)C2=O | inactive | 9.2% | 
Cc1nn(CC(=O)NC(C)C)c(C)c1[N+](=O)[O-] | inactive | 17.1% | 
O=C(Cc1cccc2ccccc12)Nc1ccc(N2CCOCC2)cc1 | inactive | -1.09% | 
O=C(O)COc1ccc(/C=N/NC(=O)c2ccccc2Br)cc1 | inactive | -13.2% | 
COc1ccc(CC(NC(C)=O)C(=O)NC2CCN(c3nnnn3-c3ccccc3)CC2)cc1OC (centres undefined) | inactive | -4.36% | 

SMILES | Potency | cell number change | lipid storage change, negative = inhibition
O=C(c1ccccc1)N1CCN=C1SCc1ccc([N+](=O)[O-])cc1 | inactive | 12% | 
Cc1cc(C(=O)Nc2ccccc2C(=O)O)ccc1NC(=O)COc1cccc([N+](=O)[O-])c1 | inactive | 6.05% | 
CSCCNC(=O)Nc1c(-c2c(Cl)cccc2Cl)noc1C | inactive |  | 
O=C(NCC(=O)N1CCN(c2ccccc2F)CC1)c1ccc(Br)o1 | inactive |  | 
CC(=O)Nc1sc(C)c(C)c1CN1CCN(S(=O)(=O)c2ccccc2)CC1 | inactive |  | 
O=C(Oc1ccccc1)c1ccccc1OS(=O)(=O)c1ccccc1 | 0.517 µM (active) |  | 
CCOC(=O)N1CCN(C(=O)CSc2nc(=O)n3cc(C)ccc3n2)CC1 | inactive |  | 
COc1cc(C(=O)NCCOc2cc(C)cc(C)c2)cc(OC)c1OC | inactive | 3% | 
CCN1CCc2nc(NC(=O)c3ccc(S(=O)(=O)N(C)C)cc3)sc2C1 | inactive |  | 
CCOc1ccc(NC(=O)c2cc(S(=O)(=O)N3CCOCC3)cs2)cc1 | inactive | -10.9% | 
COC(=O)c1ccncc1C(=O)Nc1ccc(Oc2ncc(C(F)(F)F)cc2Cl)cc1 | inactive | -10.1% | 
CCOc1ccc(S(=O)(=O)N2CCN(C(=O)c3cc(C4CC4)nn3-c3ccccc3)CC2)cc1 | inactive | -18% | 
O=C(CN(C(=O)CCC(=O)Nc1nccs1)c1ccc2c(c1)OCO2)NCc1ccccc1 | inactive |  | 
CCCN1C(=O)c2ccc(C(=O)NC3=NCCS3)cc2C1=O | inactive |  | 
COC(=O)c1ccc(/C=C/C(=O)O)cc1 | inactive | 2.73% | 
O=C(/C=C/c1cccc([N+](=O)[O-])c1)N1CCN(c2ccc(F)cc2)CC1 | 20.6 µM (active) | 2.7% | 
O=C(Nc1ccccc1)Nc1nnc(Cc2ccc(F)cc2)s1 | 0.103 µM (active) | 14% | 
COc1ccc2nc(N3C(=O)/C(=C/c4ccc(Cl)cc4)NC3=S)sc2c1 | inactive | 28.8% | 
C=Cn1cc[n+](CC(=O)c2ccc(Br)s2)c1 | inactive | -18.1% | 
O=C(O)Cc1sc(Nc2cccc3ccccc23)nc1-c1ccc(F)cc1 | inactive | 12.9% | 
C[C@H](NC(=O)c1nc[nH]c1C(=O)NCc1ccccc1)C(=O)OC(C)(C)C | inactive | -10.1% | 
Cc1c(C)n(Cc2ccc(F)cc2)c2ccc(C(=O)NCCCN3CCOCC3)cc12 | 29.1 µM (active) | 38.2% | 
COc1ccccc1OCCC(=O)Nc1cccc(S(=O)(=O)N2CCCCC2)c1 | inactive | 9.54% | 
O=C(NCCS(=O)(=O)N1CCN(c2ccccc2)CC1)c1ccc(Br)o1 |  |  | 10.4% [at 0.0737 µM] (inactive)

SMILES | Potency | cell number change | lipid storage change, negative = inhibition
CC(Oc1ccccc1)c1nnc(N)s1 (centres undefined) | inactive | 14.9% | 
Nc1cc(N)nc(SCC(=O)N2CCCCC2)n1 | inactive | 2.45% | 
Cc1cc(C)c(Cc2c(C)nc3c(C(=O)NCc4ccco4)cnn3c2C)c(C)c1 | 6.51 µM (active) |  | 
CC(C)Sc1nnc(NC(=O)c2ccc3c(c2)OCO3)s1 | inactive |  | 
COc1ccc(C2/C(=C(/O)c3ccc(C)cc3)C(=O)C(=O)N2c2ccccn2)cc1OC (centres undefined) | inactive | -0.743% | 
O=C(Nc1ccccc1C(=O)NCCCN1CCOCC1)c1ccc(F)cc1F | inactive | 3.6% | 
COc1cccc(CNC(=O)COc2cc3c(c4oc(=O)cc(C)c24)CCC(C)(C)O3)c1 | 1.3 µM (active) | -18.8% | 
O=C(CN1CCN(S(=O)(=O)N2CCOCC2)CC1)Nc1cc(Cl)cc(Cl)c1 | inactive | 10% | 
COc1cccc(C(=O)Nc2nnc(S(=O)(=O)N3CCCC3)s2)c1 | 4.11 µM (active) | -14.5% | 
O=C1/C(=C\c2ccccc2)CCc2c1[nH]c1ccccc21 | inactive |  | 
COc1ccc(C(=O)/C=C/Nc2ccc(S(=O)(=O)Nc3cc(OC)nc(OC)n3)cc2)c(OC)c1 | 29.1 µM (active) | 34.2% | 
CC(C)(C)c1nc(SCC(=O)Nc2ccc3c(c2)OCCO3)c2ccccc2n1 | 18.4 µM (active) | -25.4% | 
COc1ccc(C(=O)N2CCc3ccc(NC(=O)c4ccccn4)cc3C2)cc1F | 7.31 µM (active) | 5.43% | 
O=C(Oc1ccc(/C=N/O)cc1)c1ccccc1Cl | inactive | -11.5% | 
O=C(CC1Sc2ccccc2NC1=O)Nc1cccc(-c2nnc3n2CCCCC3)c1 (centres undefined) | inactive | 4.38% | 
Cc1cccc(NC(=O)C2C(c3ccccc3)C2(Cl)Cl)c1C (centres undefined) | inactive | 10.7% | 
COc1ccc(NC(=O)c2ccccc2N2C(=O)C3C4C=CC(C5CC45)C3C2=O)c(OC)c1 (centres undefined) | inactive | -15.3% | 
CCOCc1c(C(=O)Nc2ccc(OC)nc2)oc2ccccc12 | inactive | -13.5% | 
Cc1ccc(NC(=O)CCc2c(C)[nH]c(=O)c(C#N)c2C)cc1 | inactive | 16.2% | 
CCOC(=O)CN1NC2(CCCCCCC2)NC1=S | inactive | 26.5% | 
CS(=O)(=O)Nc1ccc(S(=O)(=O)NCCc2ccccc2)cc1 | inactive |  | 
Cc1cc(C(c2nnnn2Cc2ccccc2)N2CCOCC2)c(C)n1-c1ccc2c(c1)OCO2 (centres undefined) | inactive | -6.63% | 
COc1ccc(-n2nnc3c(=O)n(CC(=O)N4CCCCC4)cnc32)cc1 | inactive |  | 
Cc1ccc(NC(=O)CSc2ccc3nnc(-c4cccnc4)n3n2)cc1 | inactive | -9.27% | 

SMILES | Potency | cell number change | lipid storage change, negative = inhibition
OCCN(Cc1ccccc1)CC1CC2C=CC1C2 (centres undefined) | 29.1 µM (active) | 0.638% | 
CC(C)c1nc2sc3c(=O)[nH]c(=S)[nH]c3c2c2c1CCC2 | 20.6 µM (active) | 5.1% | 
COc1ccc(S(=O)(=O)N2CCCC(C(=O)NCc3ccc4c(c3)OCO4)C2)cc1 (centres undefined) | inactive | 4.03% | 
CC(=O)COc1nc2c(c(-c3ccco3)c1C#N)CCc1ccccc1-2 | inactive | 7.55% | 
O=C(CC(=O)NN=C1CCCC1)NCCc1ccccc1 | inactive | 12% | 
COc1ccc(NC(C)=O)cc1S(=O)(=O)NC(Cc1ccccc1)C(=O)NCc1ccccc1C (centres undefined) | 1.84 µM (active) | -19.4% | 
CN(C)S(=O)(=O)c1cccc(NC(=O)COC(=O)CCc2nc3ccccc3s2)c1 | inactive | 27.2% | 
Cc1cc(C)cc(Oc2ccc(C(F)(F)F)cc2C#N)c1 | inactive |  | 
CN(C)CC(=O)N1c2ccccc2CCc2ccc(NC(=O)c3ccc(N)cc3)cc21 | inactive |  | 
CC(=O)Cn1c(C(F)(F)F)nc2ccccc21 | inactive | -7.24% | 
CCc1cccc(NC(=O)NC(=O)Cn2nnc(C(=O)OC)c2C(=O)OC)c1 | inactive | 1.8% | 
CCN(CC)C1CCS(=O)(=O)C1 (centres undefined) | inactive | 22.1% | 
OCCNc1ncnc2c1sc1nc(N3CCOCC3)c3c(c12)CCC3 | inactive | 0.136% | 
CCN1CCc2nc(NC(=O)c3ccc4c(c3)OCCO4)sc2C1 | inactive | -22.4% | 
O=C(N/N=C/c1cccc2ccccc12)c1ccncc1 | inactive | 0.153% | 
O=[N+]([O-])c1ccc2nc(C(O)C(O)c3nc4ccc([N+](=O)[O-])cc4[nH]3)[nH]c2c1 (centres undefined) | inactive | 22.3% | 
CCCCOc1ccc(C(=O)N2CCNC(=O)C2CC(=O)OC(C)C)cc1 (centres undefined) | inactive | 7.09% | 
COc1cc(CN2CCN(C(c3ccccc3)c3ccccc3)CC2)cc(OC)c1OC | inactive | 6.8% | 
Cc1nc(NC2=NCN(CCCN3CCOCC3)CN2)nc2c(C)cccc12 | inactive |  | 
CCOc1ccc(OCC(=O)Nc2ccc(S(=O)(=O)Nc3cc(C)nc(C)n3)cc2)cc1 | inactive | -4.96% | 
Cc1cccc(C(=O)OC2CCOC2=O)c1O (centres undefined) | 0.731 µM (active) | 4.5% | 
COc1cc(-n2nc(C)c3c2OC(N)=C(C#N)C3c2ccccc2)c(Cl)c(Br)c1O (centres undefined) | inactive | -5.47% | 
